Assay results published in PubChem BioAssay (Tox21).
Records with an inconclusive call do not appear. Entries that show only a call come without a potency. A number with no mark means an inactive call. Calls of active or inactive are those of the source. Unless noted, calls follow the shape of the full dose curve.

System: not listed separately
Test: cAMP Responsive Elements (CRE) small molecule agonists, cell-based qHTS assay (AID 1963590)
Conditions: CRE-bla HEK293T, beta-lactamase FRET ratio, 3 h; series mostly up to 92.4 µM
Summary of the method: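 Compound exposure lasted 3 h at 37 C/5% CO2 in CRE-bla HEK 293T cells grown in assay medium with 10% dialyzed FBS and 25 mM HEPES. Reporter signal came from LiveBLAzer B/G FRET substrate, 2 h, room temperature.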
For `O=C(O)c1cc(C(=O)O)c(C(=O)O)cc1C(=O)O`, the Potency was “inactive”. In the case of `COS(=O)(=O)C(F)(F)F`, the Potency is reported as “inactive”. In the case of `O=C(NS(=O)(=O)/C=C/c1ccccc1)c1ccc(F)cc1Cl`, the Potency is reported as “inactive”. With `CC(C)(Sc1cc(C(C)(C)C)c(O)c(C(C)(C)C)c1)Sc1cc(C(C)(C)C)c(O)c(C(C)(C)C)c1` the Potency was “inactive”. In the case of `Nc1c(N=Nc2ccc(-c3ccc(N=Nc4cc(S(=O)(=O)O)c5ccccc5c4N)cc3)cc2)cc(S(=O)(=O)O)c2ccccc12`, the Potency is reported as “inactive”. With `CC(C)NCCCC1(C(N)=O)c2ccccc2-c2ccccc21` the Potency was “inactive”. With `CC/C=C\CCOC(=O)c1ccccc1O` the Potency was “inactive”. For `CCCCCCCCCCCCCCNCCO`, the Potency was “inactive”. With `Cc1cc2c(s1)Nc1ccccc1N=C2N1CCN(C)CC1` the Potency was “inactive”. With `CC1(C)CC(OC(=O)CCCCCCCCC(=O)OC2CC(C)(C)NC(C)(C)C2)CC(C)(C)N1` the activation was 1.42% [at 19 µM]. With `FC(F)(F)C(F)(F)C(F)(F)C(F)(F)C(F)(F)C(F)(F)C(F)(F)C(F)(F)Br` the Potency was “inactive”. In the case of `CCCCCCCCCCCCCCBr`, the Potency is reported as “inactive”. With `O=C(O)CCCC[P+](c1ccccc1)(c1ccccc1)c1ccccc1` the Potency was “inactive”. With `CC(C)C1OCCN1CCOC(=O)NCCCCCCNC(=O)OCCN1CCOC1C(C)C` (stereo not drawn) the Potency was “inactive”. With `CC(=O)Oc1cc(C(C)C)c(OCCN(C)C)cc1C` the Potency was “inactive”. In the case of `CN(C)CCCOC1(Cc2ccccc2)CCCCCC1`, the Potency is reported as “inactive”. For `CC(C(=O)O)c1ccc(CC2CCCC2=O)cc1` (stereo not drawn), the Potency was “inactive”. Molecule `Nc1ccc(S(=O)(=O)Nc2ccnn2-c2ccccc2)cc1` has an activation of -0.057% [at 19 µM]. With `Oc1cccc2[nH]ccc12` the Potency was “inactive”. In the case of `CC(C)OCC1CO1` (stereo not drawn), the Potency is reported as “inactive”. For `NCC1CCC(C(=O)Oc2ccc(CCC(=O)O)cc2)CC1` (stereo not drawn), the Potency was “inactive”. For `O=C(CCCl)NCc1ccccc1`, the Potency was “inactive”. For `O=C(CCOCCOCCOCCOCCC(=O)Nc1c(I)cc(I)c(C(=O)O)c1I)Nc1c(I)cc(I)c(C(=O)O)c1I`, the Potency was “inactive”.

System: not listed separately
Test: cAMP Responsive Elements (CRE) small molecule antagonists, cell-based qHTS assay (AID 1963591; active = well fitted inhibition curve with a large enough effect in the signal ratio in the repeat runs, not every such curve was filed as active; the % refers to the signal ratio; also: potency is read from the fitted curve at half-maximal effect)
Conditions: CRE-bla HEK293T, beta-lactamase FRET ratio; series mostly up to 92.4 µM
Summary of the method: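 Stimulation used NKH477 at a final 0.25 uM for 3 h in compound-treated CRE-bla HEK293T cells, seeded 18 h beforehand. Reporter activity was measured with LiveBLAzer B/G FRET substrate after 2 h at room temperature.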
With `O=C(O)c1cc(C(=O)O)c(C(=O)O)cc1C(=O)O` the Potency was “inactive”. For `COS(=O)(=O)C(F)(F)F`, the Potency was “inactive”. With `Nc1c(N=Nc2ccc(-c3ccc(N=Nc4cc(S(=O)(=O)O)c5ccccc5c4N)cc3)cc2)cc(S(=O)(=O)O)c2ccccc12` the Potency was “inactive”. For `CC(C)NCCCC1(C(N)=O)c2ccccc2-c2ccccc21`, the Potency was “inactive”. With `CCCCCc1ccc(N)cc1` the Potency was “inactive”. For `CC/C=C\CCOC(=O)c1ccccc1O`, the Potency was “inactive”. For `CCCCCCCCCCCCCCNCCO`, the Potency was “inactive”. In the case of `O=C1OC(O)C(C(Cl)Cl)=C1Cl` (stereo not drawn), the Potency is reported as 44.6 µM (active). With `Cc1cc2c(s1)Nc1ccccc1N=C2N1CCN(C)CC1` the Potency was “inactive”. `CC1(C)CC(OC(=O)CCCCCCCCC(=O)OC2CC(C)(C)NC(C)(C)C2)CC(C)(C)N1` showed an activity change, negative = inhibition of -9.13% [at 18.9 µM]. With `C[C@H]1O[C@H](O[C@H]2[C@H](O)[C@@H](O)[C@@H](O[C@H]3[C@H](O)[C@@H](O)[C@H](O)O[C@@H]3CO)O[C@@H]2CO)[C@H](O)[C@@H](O)[C@@H]1N[C@H]1C=C(CO)[C@@H](O)[C@H](O)[C@H]1O` the Potency was “inactive”. With `CCCCCCCCCCCCCCBr` the Potency was “inactive”. For `Cc1ccc2c(c1)c1c3n2CCNC3CCC1` (stereo not drawn), the Potency was “inactive”. In the case of `O=C(O)CCCC[P+](c1ccccc1)(c1ccccc1)c1ccccc1`, the Potency is reported as “inactive”. With `CC(C)C1OCCN1CCOC(=O)NCCCCCCNC(=O)OCCN1CCOC1C(C)C` (stereo not drawn) the Potency was “inactive”. With `CCCCCCCCSCc1cc(C)c(O)c(CSCCCCCCCC)c1` the Potency was “inactive”. For `CC(=O)Oc1cc(C(C)C)c(OCCN(C)C)cc1C`, the Potency was “inactive”. In the case of `CN(C)CCCOC1(Cc2ccccc2)CCCCCC1`, the Potency is reported as “inactive”. With `CC(C(=O)O)c1ccc(CC2CCCC2=O)cc1` (stereo not drawn) the Potency was “inactive”. `Nc1ccc(S(=O)(=O)Nc2ccnn2-c2ccccc2)cc1` showed an activity change, negative = inhibition of 0.401% [at 18.9 µM]. In the case of `CC(C)Cn1cnc2c(N)nc3ccccc3c21`, the activity change, negative = inhibition is reported as 2.85% [at 18.9 µM]. For `Oc1cccc2[nH]ccc12`, the Potency was “inactive”. For `CC(C)OCC1CO1` (stereo not drawn), the Potency was “inactive”. In the case of `NCC1CCC(C(=O)Oc2ccc(CCC(=O)O)cc2)CC1` (stereo not drawn), the Potency is reported as “inactive”. With `O=C(CCCl)NCc1ccccc1` the Potency was “inactive”. With `O=C(CCOCCOCCOCCOCCC(=O)Nc1c(I)cc(I)c(C(=O)O)c1I)Nc1c(I)cc(I)c(C(=O)O)c1I` the Potency was “inactive”. In the case of `CC(C)C(=O)Nc1cccc(C(F)(F)F)c1`, the Potency is reported as “inactive”. In the case of `Clc1ccnc(Cl)n1`, the Potency is reported as “inactive”.

Biological target: Beta-2 adrenergic receptor (Homo sapiens) (UniProt P07550)
Sequence (P07550 whole entry, looked up): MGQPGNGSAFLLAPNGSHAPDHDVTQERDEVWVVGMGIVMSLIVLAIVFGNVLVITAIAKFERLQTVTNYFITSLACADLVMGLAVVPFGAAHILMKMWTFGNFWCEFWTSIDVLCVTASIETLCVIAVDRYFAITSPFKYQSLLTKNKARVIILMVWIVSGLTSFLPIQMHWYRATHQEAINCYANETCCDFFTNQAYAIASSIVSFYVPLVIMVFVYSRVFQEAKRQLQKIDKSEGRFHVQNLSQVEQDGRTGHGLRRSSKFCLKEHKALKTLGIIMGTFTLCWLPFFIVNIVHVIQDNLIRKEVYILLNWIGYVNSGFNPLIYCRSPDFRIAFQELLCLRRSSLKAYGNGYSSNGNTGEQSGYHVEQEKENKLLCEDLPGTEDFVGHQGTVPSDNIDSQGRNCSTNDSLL
Test: Adrenergic beta2 receptor (ADRB2) small molecule antagonists, cell-based qHTS assay (AID 1963592); also: nearly all actives have a fitted effect of over 50% in size
Conditions: CHO-ADRB2 cells, isoproterenol-stimulated cAMP HTRF ratio, 0.5 h; series mostly up to 92.4 µM
Summary of the method: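 Assay format: CHO-ADRB2 cells, 18-20hr seeding at 37C/5% CO2, then compound plus 1nM isoproterenol agonist mix for 0.5hr RT. Homogeneous time-resolved fluorescence cAMP detection after 1hr, expressed as 665/615 nm ratio.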
For `O=C(O)c1cc(C(=O)O)c(C(=O)O)cc1C(=O)O`, the Potency was “inactive”. In the case of `O=S(=O)(O)c1ccc(N=Nc2c(O)ccc3ccccc23)cc1`, the Potency is reported as “inactive”. In the case of `O=C(NS(=O)(=O)/C=C/c1ccccc1)c1ccc(F)cc1Cl`, the Potency is reported as “inactive”. For `CC(C)(Sc1cc(C(C)(C)C)c(O)c(C(C)(C)C)c1)Sc1cc(C(C)(C)C)c(O)c(C(C)(C)C)c1`, the Potency was “inactive”. In the case of `CCCCCc1ccc(N)cc1`, the Potency is reported as “inactive”. With `CC/C=C\CCOC(=O)c1ccccc1O` the Potency was “inactive”. With `CCCCCCCCCCCCCCNCCO` the Potency was “inactive”. For `O=C1OC(O)C(C(Cl)Cl)=C1Cl` (stereo not drawn), the Potency was “inactive”. With `CC1(C)CC(OC(=O)CCCCCCCCC(=O)OC2CC(C)(C)NC(C)(C)C2)CC(C)(C)N1` the activity change, negative = inhibition was 8.71% [at 19 µM]. For `C=CC(=O)OCCOCCOC(=O)C=C`, the Potency was “inactive”. In the case of `FC(F)(F)C(F)(F)C(F)(F)C(F)(F)C(F)(F)C(F)(F)C(F)(F)C(F)(F)Br`, the Potency is reported as “inactive”. With `C=CC(=O)OCCOCC(CC)(COCCOC(=O)C=C)COCCOC(=O)C=C` the Potency was “inactive”. In the case of `C[C@H]1O[C@H](O[C@H]2[C@H](O)[C@@H](O)[C@@H](O[C@H]3[C@H](O)[C@@H](O)[C@H](O)O[C@@H]3CO)O[C@@H]2CO)[C@H](O)[C@@H](O)[C@@H]1N[C@H]1C=C(CO)[C@@H](O)[C@H](O)[C@H]1O`, the Potency is reported as “inactive”. For `CCCCCCCCCCCCCCBr`, the Potency was “inactive”. In the case of `Cc1ccc2c(c1)c1c3n2CCNC3CCC1` (stereo not drawn), the Potency is reported as “inactive”. With `O=C(O)CCCC[P+](c1ccccc1)(c1ccccc1)c1ccccc1` the Potency was “inactive”. In the case of `CC(C)C1OCCN1CCOC(=O)NCCCCCCNC(=O)OCCN1CCOC1C(C)C` (stereo not drawn), the Potency is reported as “inactive”. For `O=C(c1ccc(O)cc1)c1ccc(Cl)cc1`, the Potency was “inactive”. With `CN(C)CCCOC1(Cc2ccccc2)CCCCCC1` the Potency was “inactive”. For `CC(C(=O)O)c1ccc(CC2CCCC2=O)cc1` (stereo not drawn), the Potency was “inactive”. Molecule `Nc1ccc(S(=O)(=O)Nc2ccnn2-c2ccccc2)cc1` has an activity change, negative = inhibition of 0.77% [at 19 µM]. Work on `CC(C)Cn1cnc2c(N)nc3ccccc3c21` yielded an activity change, negative = inhibition of -12.1% [at 19 µM]. With `C/C=C\C/C=C/CCCCCCCCOC(C)=O` the Potency was “inactive”. With `CC(C)OCC1CO1` (stereo not drawn) the Potency was “inactive”. In the case of `CCOC(=O)N1CCC(Nc2ccc(Cl)cc2N)CC1`, the Potency is reported as “inactive”. For `CC(C)(O)c1ccc(CNC(=O)c2cccnc2Oc2ccc(F)cc2)cc1`, the Potency was “inactive”. For `NCC1CCC(C(=O)Oc2ccc(CCC(=O)O)cc2)CC1` (stereo not drawn), the Potency was “inactive”. For `O=C(CCCl)NCc1ccccc1`, the Potency was “inactive”. For `CCN1CCCC1CNC(=O)c1cc(S(=O)(=O)CC)c(N)cc1OC` (stereo not drawn), the Potency was “inactive”. For `O=C(CCOCCOCCOCCOCCC(=O)Nc1c(I)cc(I)c(C(=O)O)c1I)Nc1c(I)cc(I)c(C(=O)O)c1I`, the Potency was “inactive”. For `CC(C)C(=O)Nc1cccc(C(F)(F)F)c1`, the Potency was “inactive”. For `Clc1ccnc(Cl)n1`, the Potency was “inactive”.
